Experimental data published in PubChem BioAssay (EPA / NIEHS).
Several values for one entry are separate records, joined by “and”; a condition that tells them apart may be missing. Identical values can stand only once. Where a structure was tested more than once in an assay, its records may differ in their call. Activity calls are given as the source filed them. The calls were made as follows: active = hit-call score of the fitted dose curve at least 0.9, where 1 is the maximum; inactive = score below 0.9.

Columns and labels:
Settings in all cases: mRNA level, 48 h; actives raise or lower the signal
[1] = read-out: ABC Transporter (ABCB1), ABCB1 (gene 5243); experiment: LTEA_HepaRG_ABCB1: Life Technologies and Expression Analysis (LTEA) Assay for ABC Transporter (ABCB1) using HepaRG (AID 2283460)
How it was run: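 HepaRG, 48 h exposure, 8-pt half-log series from 100 uM, 0.5% DMSO vehicle, duplicates. Readout: ABCB1 transcript by Fluidigm TaqMan qRT-PCR, housekeeping-normalized; bidirectional curve fit vs DMSO baseline.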

[2] = read-out: growth arrest and DNA damage 45 (GADD45B), GADD45B (gene 4616); experiment: LTEA_HepaRG_GADD45B: Life Technologies and Expression Analysis (LTEA) Assay for growth arrest and DNA damage 45 (GADD45B) using HepaRG (AID 2283461)
How it was run: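 Human HepaRG monolayers receive chemicals for 48 h at eight half-log concentrations, highest 100 uM, in 0.5% DMSO. Expression is measured by TaqMan qRT-PCR and normalized to ACTB, GAPDH and POLR2A.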

[3] = read-out: ABC Transporter (ABCB11), ABCB11 (gene 8647); experiment: LTEA_HepaRG_ABCB11: Life Technologies and Expression Analysis (LTEA) Assay for ABC Transporter (ABCB11) using HepaRG (AID 2283463)
How it was run: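 HepaRG, 48 h exposure, 8-pt half-log CRC top 100 uM, 0.5% DMSO vehicle, duplicates. Readout: TaqMan qRT-PCR of ABCB11 mRNA, housekeeping-normalized (ACTB/GAPDH/POLR2A). Bidirectional fit vs DMSO baseline.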

[4] = read-out: Broad substrate specificity ATP-binding cassette transporter ABCG2 (Homo sapiens) (UniProt Q9UNQ0); experiment: LTEA_HepaRG_ABCG2: Life Technologies and Expression Analysis (LTEA) Assay for ABC Transporter (ABCG2) using HepaRG (AID 2283465)
How it was run: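 HepaRG, 48 h exposure, 8-pt half-log series from 100 uM, 0.5% DMSO vehicle, duplicates. Readout: ABCG2 transcript by qRT-PCR (Fluidigm array), housekeeping-normalized; bidirectional curve fit relative to DMSO baseline.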

[5] = read-out: ATP-citrate lyase (ACLY), ACLY (gene 47); experiment: LTEA_HepaRG_ACLY: Life Technologies and Expression Analysis (LTEA) Assay for ATP-citrate lyase (ACLY) using HepaRG (AID 2283466)
How it was run: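 qRT-PCR readout of ACLY transcript after 48 h chemical treatment of HepaRG cells; expression normalized to three housekeeping genes. Eight-point half-log series, highest 100 uM, 0.5% DMSO vehicle. Gain or loss fitted against DMSO baseline.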

[6] = read-out: Alkaline Phosphatase, Placental (ALPP) gene, ALPP (gene 250); experiment: LTEA_HepaRG_ALPP: Life Technologies and Expression Analysis (LTEA) Assay for Alkaline Phosphatase, Placental (ALPP) gene using HepaRG (AID 2283468);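 as to AC50: differentiated human HepaRG liver cells in serum-free induction medium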
How it was run: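 Using human liver HepaRG cells, chemicals are tested in duplicate over 48 h at half-log concentrations topping at 100 uM; phenobarbital 1 mM serves as induction control. ALPP mRNA change by qRT-PCR, bidirectional fit against vehicle.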

[7] = read-out: Bcl-2 (BAD) gene, BAD (gene 572); experiment: LTEA_HepaRG_BAD: Life Technologies and Expression Analysis (LTEA) Assay for Bcl-2 (BAD) gene using HepaRG (AID 2283469)
How it was run: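 HepaRG, 48 h exposure, 8-pt half-log curve from 100 uM in 0.5% DMSO, duplicates. Readout: TaqMan qRT-PCR for BAD mRNA, housekeeping-normalised (ACTB/GAPDH/POLR2A); gain or loss fitted against DMSO baseline.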

[8] = read-out: ABC Transporter (ABCC2), ABCC2 (gene 1244); experiment: LTEA_HepaRG_ABCC2: Life Technologies and Expression Analysis (LTEA) Assay for ABC Transporter (ABCC2) using HepaRG (AID 2283464)
How it was run: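 After plating and 48 h culture, HepaRG medium is replaced with serum-free induction medium and chemicals are added (8 concentrations, max 100 uM, 0.5% DMSO) for 48 h. Total RNA then undergoes qRT-PCR for ABCC2 with housekeeping normalization.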

[9] = read-out: Peroxisomal acyl-coenzyme A oxidase 1 (ACOX1) gene, ACOX1 (gene 51); experiment: LTEA_HepaRG_ACOX1: Life Technologies and Expression Analysis (LTEA) Assay for Peroxisomal acyl-coenzyme A oxidase 1 (ACOX1) gene using HepaRG (AID 2283467)
How it was run: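 HepaRG, 48 h chemical exposure, 8-pt half-log series from 100 uM top, 0.5% DMSO vehicle, duplicates. Readout: ACOX1 mRNA by Fluidigm qRT-PCR, housekeeping-normalized; bidirectional fit vs DMSO baseline.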

[10] = read-out: ABC Transporter (ABCC3), ABCC3 (gene 8714); experiment: LTEA_HepaRG_ABCC3: Life Technologies and Expression Analysis (LTEA) Assay for ABC Transporter (ABCC3) using HepaRG (AID 2283462)
How it was run: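 Transcriptional change of ABCC3 in HepaRG after 48 h treatment, determined by qRT-PCR normalized to endogenous controls. Concentrations spanned eight half-log steps to 100 uM in 0.5% DMSO.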

Broad substrate specificity ATP-binding cassette transporter ABCG2 (Homo sapiens), sequence (Q9UNQ0 whole entry, looked up): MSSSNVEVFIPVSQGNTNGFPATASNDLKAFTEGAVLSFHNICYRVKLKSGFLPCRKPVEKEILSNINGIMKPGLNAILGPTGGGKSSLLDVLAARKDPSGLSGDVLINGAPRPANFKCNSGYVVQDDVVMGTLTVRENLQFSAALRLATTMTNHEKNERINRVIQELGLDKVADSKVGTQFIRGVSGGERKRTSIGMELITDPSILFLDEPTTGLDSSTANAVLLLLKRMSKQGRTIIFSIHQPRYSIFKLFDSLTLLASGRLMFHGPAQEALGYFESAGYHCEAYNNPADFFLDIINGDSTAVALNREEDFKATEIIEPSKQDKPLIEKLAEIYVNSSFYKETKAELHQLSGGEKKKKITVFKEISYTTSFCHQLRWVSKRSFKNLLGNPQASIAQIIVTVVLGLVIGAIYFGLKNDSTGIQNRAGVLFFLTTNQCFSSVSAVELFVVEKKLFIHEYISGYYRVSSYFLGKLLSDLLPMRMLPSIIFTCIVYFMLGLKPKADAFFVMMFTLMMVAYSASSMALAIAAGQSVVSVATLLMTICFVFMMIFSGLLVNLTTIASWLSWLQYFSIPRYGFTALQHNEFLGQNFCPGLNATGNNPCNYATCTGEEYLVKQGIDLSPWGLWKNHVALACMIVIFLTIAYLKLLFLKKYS

With CNC(=O)Oc1cccc(N=CN(C)C)c1 the outcome [1] was “inactive”, the outcome [2] was “inactive” and the outcome [3] was “inactive”. The outcome [4] was “inactive”, the outcome [5] was “inactive” and the outcome [6] was “inactive”. The outcome [7] was “inactive”.

With COP(=S)(OC)Oc1ccc([N+](=O)[O-])cc1 the outcome [1] was “inactive”, the outcome [2] was “inactive” and the outcome [3] was “inactive”. The outcome [8] was “inactive”, the outcome [4] was “inactive” and the outcome [5] was “inactive”. For the same compound, the outcome [6] was “inactive” and the outcome [7] was “inactive”.

For CCc1ccc(C(=O)NN(C(=O)c2cc(C)cc(C)c2)C(C)(C)C)cc1, the AC50 [1] was 13.3 µM (active), the outcome [2] was “inactive” and the outcome [3] was “inactive”. The AC50 [4] was 50 µM (active), the outcome [5] was “inactive” and the AC50 [6] was 50 µM (active). The outcome [7] was “inactive”.

CC(C)OC(=O)Nc1cccc(Cl)c1 was tested, and the outcome [1] was “inactive”, the outcome [2] was “inactive” and the outcome [3] was “inactive”. The outcome [4] was “inactive”, the outcome [5] was “inactive” and the outcome [9] was “inactive”. For the same compound, the outcome [6] was “inactive” and the outcome [7] was “inactive”.

With Clc1ccccc1-c1nnc(-c2ccccc2Cl)nn1 the outcome [1] was “inactive”, the outcome [2] was “inactive” and the outcome [10] was “inactive”. For the same compound, the outcome [3] was “inactive”, the AC50 [4] was 5.64 µM (active) and the outcome [5] was “inactive”. The outcome [6] was “inactive” and the outcome [7] was “inactive”.

N#CN was tested, and the outcome [1] was “inactive”, the outcome [2] was “inactive” and the outcome [10] was “inactive”. For the same compound, the outcome [3] was “inactive”, the outcome [4] was “inactive” and the outcome [5] was “inactive”. For the same compound, the outcome [6] was “inactive” and the outcome [7] was “inactive”.

For CCC(C)(NC(=O)c1cc(Cl)c(C)c(Cl)c1)C(=O)CCl (configuration not stated), the AC50 [1] was 89.8 µM (active), the outcome [2] was “inactive” and the AC50 [10] was 65.3 µM (active). The AC50 [4] was 12.2 µM (active), the outcome [5] was “inactive” and the outcome [6] was “inactive”. The outcome [7] was “inactive”.

In the case of CNC(=O)CSP(=S)(OC)OC, the outcome [1] is reported as “inactive”, the outcome [2] is reported as “inactive” and the outcome [3] is reported as “inactive”. The outcome [4] was “inactive”, the outcome [5] was “inactive” and the outcome [6] was “inactive”. The outcome [7] was “inactive”.

In the case of CC(C)(C)C(O)C(Oc1ccc(Cl)cc1)n1cncn1 (configuration not stated), the AC50 [1] is reported as 4.64 µM (active) and 7.44 µM (active) and 3.5 µM (active), the outcome [2] is reported as “inactive” and the AC50 [3] is reported as 9.92 µM (active). The outcome [3] was “inactive”, the outcome [4] was “inactive” and the AC50 [5] was 73.6 µM (active) and 50 µM (active) and 34.1 µM (active). The outcome [6] was “inactive” and the outcome [7] was “inactive”.

With CCN(CC)C(=O)SCc1ccc(Cl)cc1 the outcome [1] was “inactive”, the outcome [2] was “inactive” and the outcome [3] was “inactive”. For the same compound, the outcome [4] was “inactive”, the outcome [5] was “inactive” and the outcome [6] was “inactive”. For the same compound, the outcome [7] was “inactive”.

With CC1(c2ccc(Oc3ccccc3)cc2)OC(=O)N(Nc2ccccc2)C1=O (configuration not stated) the outcome [1] was “inactive”, the outcome [2] was “inactive” and the AC50 [3] was 8.3 µM (active). For the same compound, the AC50 [8] was 79.3 µM (active), the AC50 [4] was 13.2 µM (active) and the AC50 [5] was 3.66 µM (active). For the same compound, the AC50 [6] was 11.2 µM (active) and the outcome [7] was “inactive”.

For CC1(C)C(C=C(Cl)Cl)C1C(=O)OC(C#N)c1ccc(F)c(Oc2ccccc2)c1 (configuration not stated), the AC50 [1] was 24.5 µM (active), the outcome [2] was “inactive” and the outcome [10] was “inactive”. The outcome [3] was “inactive”, the AC50 [4] was 21.4 µM (active) and the outcome [5] was “inactive”. The outcome [6] was “inactive” and the outcome [7] was “inactive”.

O=S(=O)(O)C(F)(F)C(F)(F)C(F)(F)C(F)(F)C(F)(F)C(F)(F)C(F)(F)C(F)(F)F was tested, and the outcome [1] was “inactive”, the outcome [2] was “inactive” and the AC50 [3] was 90.7 µM (active) and 85.1 µM (active) and 86.6 µM (active). For the same compound, the outcome [3] was “inactive”, the AC50 [4] was 14.4 µM (active) and 7.01 µM (active) and the outcome [4] was “inactive”. The AC50 [5] was 50 µM (active) and 9.92 µM (active), the outcome [5] was “inactive” and the AC50 [6] was 36.6 µM (active) and 50 µM (active) and 48 µM (active). For the same compound, the outcome [6] was “inactive” and the outcome [7] was “inactive”.

In the case of CC[C@H](C)[C@H]1O[C@]2(C=C[C@@H]1C)C[C@@H]1C[C@@H](C/C=C(\C)[C@@H](O[C@H]3C[C@H](OC)[C@@H](O[C@H]4C[C@H](OC)[C@@H](O)[C@H](C)O4)[C@H](C)O3)[C@@H](C)/C=C/C=C3\CO[C@@H]4[C@H](O)C(C)=C[C@@H](C(=O)O1)[C@]34O)O2 (tested in a mixture with another compound), the AC50 [1] is reported as 55.2 µM (active), the AC50 [2] is reported as 7.13 µM (active) and the AC50 [3] is reported as 15.8 µM (active). The AC50 [8] was 30.2 µM (active), the AC50 [4] was 13.7 µM (active) and the AC50 [5] was 52.2 µM (active). The AC50 [6] was 9.57 µM (active) and the outcome [7] was “inactive”.

In the case of CCCN(CCC)c1c([N+](=O)[O-])cc(C(F)(F)F)cc1[N+](=O)[O-], the outcome [1] is reported as “inactive”, the outcome [2] is reported as “inactive” and the outcome [3] is reported as “inactive”. The outcome [8] was “inactive”, the outcome [4] was “inactive” and the outcome [5] was “inactive”. The outcome [6] was “inactive” and the outcome [7] was “inactive”.

With O=[N+]([O-])/N=C1\NCCN1Cc1ccc(Cl)nc1 the AC50 [1] was 15.9 µM (active), the outcome [2] was “inactive” and the AC50 [3] was 26.6 µM (active). For the same compound, the AC50 [8] was 24.9 µM (active), the AC50 [4] was 35.3 µM (active) and the outcome [5] was “inactive”. For the same compound, the outcome [6] was “inactive” and the outcome [7] was “inactive”.

For O=C(O)C(F)(F)C(F)(F)C(F)(F)C(F)(F)C(F)(F)C(F)(F)C(F)(F)F, the outcome [1] was “inactive”, the outcome [2] was “inactive” and the outcome [3] was “inactive”. The outcome [8] was “inactive”, the outcome [4] was “inactive” and the outcome [5] was “inactive”. For the same compound, the AC50 [9] was 3.48 µM (active) and 8.37 µM (active), the AC50 [6] was 9.92 µM (active) and the outcome [6] was “inactive”. The outcome [7] was “inactive”.

O=C1c2ccccc2C(=O)N1SC(Cl)(Cl)Cl was tested, and the outcome [1] was “inactive”, the outcome [2] was “inactive” and the outcome [3] was “inactive”. The outcome [4] was “inactive”, the outcome [5] was “inactive” and the outcome [9] was “inactive”. The outcome [6] was “inactive” and the outcome [7] was “inactive”.

In the case of ClC1C(Cl)C(Cl)C(Cl)C(Cl)C1Cl (configuration not stated), the AC50 [1] is reported as 1.54 µM (active) and 4.45 µM (active), the outcome [2] is reported as “inactive” and the outcome [3] is reported as “inactive”. The AC50 [4] was 3.28 µM (active), the outcome [4] was “inactive” and the outcome [5] was “inactive”. The outcome [9] was “inactive”, the outcome [6] was “inactive” and the outcome [7] was “inactive”.

In the case of N#Cc1c(Cl)c(Cl)c(Cl)c(C#N)c1Cl, the outcome [1] is reported as “inactive”, the outcome [2] is reported as “inactive” and the outcome [10] is reported as “inactive”. For the same compound, the AC50 [3] was 47.1 µM (active), the outcome [4] was “inactive” and the outcome [5] was “inactive”. For the same compound, the outcome [7] was “inactive”.

For O=C(Nc1ccccc1)Nc1cnns1, the outcome [1] was “inactive”, the outcome [2] was “inactive” and the AC50 [3] was 63.6 µM (active). The outcome [4] was “inactive”, the outcome [5] was “inactive” and the AC50 [6] was 78.6 µM (active). The outcome [7] was “inactive”.
